{"source": "the supplement of paper PMC7366291", "note": "Counter-ions that a name gives are not always drawn. ± gives the standard deviation of the averaged measurements."}
{"system": "Danio rerio Tg(wt1b:EGFP) embryo, pronephros", "assay": "glomerular width (mean of left and right), fold change vs DMSO control; higher = wider glomerulus", "settings": "25 µM; exposure: 24-48 hpf", "method_in_brief": "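Dechorionated Tg(wt1b:EGFP) zebrafish embryos were treated with 25 μM compound in 0.5% DMSO, in HEPES-buffered E3 with 0.003% PTU, from 24 to 48 hpf at 28.5°C. On maximum projections of dorsal pronephros images, 16 hand-placed reference points in Fiji gave distances and angles, and values more than 2 SD from the feature mean were left out. Results are fold changes over the mean of same-day DMSO-treated embryos.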"}
{"smiles": "CCCc1nc2c(C)cc(-c3nc4ccccc4n3C)cc2n1Cc1ccc(-c2ccccc2C(=O)O)cc1", "note": "[Telmisartan]", "glomerular width": "0.988 ± 0.024"}
{"smiles": "O=C1NCCN1CCN1CCC(c2cn(-c3ccc(F)cc3)c3ccc(Cl)cc23)CC1", "note": "[Sertindole]", "glomerular width": "1.08 ± 0.022"}
{"smiles": "CN(C)CCOC(c1ccccc1)c1ccccc1.Cn1c(=O)c2[nH]c(Cl)nc2n(C)c1=O", "note": "[Dimenhydrinate]", "glomerular width": "1.05 ± 0.054"}
{"smiles": "O=c1n(CCCN2CCN(c3cccc(Cl)c3)CC2)nc2ccccn12", "note": "[Trazodone hydrochloride]", "glomerular width": "0.97 ± 0.015"}
{"smiles": "OCCOCCN1CCN(C(c2ccccc2)c2ccc(Cl)cc2)CC1", "note": "(stereo unspecified) [Hydroxyzine dihydrochloride]", "glomerular width": "1.02 ± 0.013"}
{"smiles": "COc1ccccc1N1CCN(CCCNc2cc(=O)n(C)c(=O)n2C)CC1", "note": "[Urapidil hydrochloride]", "glomerular width": "0.969 ± 0.025"}
